Sm TGR block: S. mansoni TGR enzyme inhibition. Potency, µM (top dose mostly 114 µM), for inactives: at the highest dose activity change, negative = inhibition, most hits filed as inhibitors. Q962Y6. purified TGR, DTNB reduction, TNB absorbance 405 nm. 360,000 compounds, 3% hits; further: potency means the concentration at half of the fitted maximal effect; on the % scale 0 is the no-effect control and ±100 the full control effect; nearly all actives have a fitted effect of over 60% in size
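First, TGR (20 nM dispensed) and NADPH were mixed with compound. Second, a 15 min room-temperature incubation followed. Third, further NADPH and then DTNB were added to start the reaction. Finally, TNB absorbance was monitored kinetically.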
HCMV inh: human cytomegalovirus inhibition; HFF cells, HCMV-luciferase reporter, 72 h; active compounds read low; activity change, negative = inhibition, % at 57.5 µM; 410,000 compounds, 4.5% hits; in the data active means activity change below about -60%; inconclusive means no clear call, values can overlap the other calls; inactive means above about -39%; further: on the % scale 0 is the no-effect control and ±100 the full control effect
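Inhibition of viral replication was scored as loss of reporter luminescence in HFFs infected with HCMV-luciferase (MOI 1 PFU/cell) for 72 h; compounds tested at 2 doses, normalized to buffer and Salinomycin controls.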
Pf growth 96h: P. falciparum growth inhibition at 96 hours. P. falciparum luciferase reporter growth, 96 h. AID 504834. 320,000 compounds, 6.9% hits. Potency, µM (titrated, usually from 28.7 µM), for the others: top-dose activity change, negative = inhibition, most hits filed as inhibitors; further: potency means the concentration at half of the fitted maximal effect; on the % scale 0 is the no-effect control and ±100 the full control effect
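Cell-based qHTS: luciferase-tagged P. falciparum in erythrocytes (2% hematocrit, 0.05% parasitemia final) incubated with compounds for 96 hours, 37 C, 5% CO2; luciferase detection reagent then added and luminescence measured.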
HCV inhibitor: blocks hepatitis C virus | Huh7.5.1 HCVcc-Cre infection, luciferase reporter, 44 h | Potency, µM (titrated, usually from 41.8 µM), inactives show at the top dose activity change, negative = inhibition, most hits filed as inhibitors | 340,000 compounds, 3.4% hits | AID 651820; further: potency means the concentration at half of the fitted maximal effect; on the % scale 0 is the no-effect control and ±100 the full control effect
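Cells seeded at 1,000/well and cultured 4 h, then compounds added followed by HCVcc-Cre virus (~0.5 moi). After 44 h further culture, luciferase substrate was added, plates held 15 min at room temperature, and luminescence read for 15 sec.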
SARS PLP yeast: inhibitors of SARS-CoV papain-like protease in yeast | Potency, µM (top dose mostly 32.9 µM), for the others: top-dose activity, positive = growth rescue, usual class: activators | 330,000 compounds, 0.19% hits | AID 485353 | S. cerevisiae expressing SARS-CoV PLpro, growth rescue; calls by dose curve; further: potency means the concentration at half of the fitted maximal effect; 0% is about no effect; nearly all actives have a fitted effect of over 55% in size
Pf growth 48h: inhibits P. falciparum growth in the first generation, 48 h; Potency, µM (doses to about 28.7 µM), without a hit: top-dose activity change, negative = inhibition, usual class: inhibitors; AID 504832; P. falciparum luciferase growth in erythrocytes, 48 h; 310,000 compounds, 5.9% hits; further: potency means the concentration at half of the fitted maximal effect; on the % scale 0 is the no-effect control and ±100 the full control effect
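Firefly luciferase activity from engineered P. falciparum reports growth; inhibitors lower the luminescent signal. Cultures contained 2% hematocrit erythrocytes at 0.1% final parasitemia.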
* = called active by the depositor; i = inactive; ? = inconclusive; nt = no result given; [ ] = remark or other dose. Most compounds without a hit are left out; they make up all but 15% or so of the library. Unless noted, the call rests on the fitted dose curve; in most records, active means well fitted curve in the direction sought with a large enough effect; inconclusive means small, poorly fitted or top-dose-only effect, or another doubt; inactive means no such curve, though single readings can be large; an effect the other way counts as inactive or inconclusive.

SMILES | Sm TGR block | HCMV inh | Pf growth 96h | HCV inhibitor | SARS PLP yeast | Pf growth 48h
O=C1CC(N2CCN(Cc3ccc4c(c3)OCO4)CC2)C(=O)N1Cc1ccc(N2CCCC2=O)cc1 (stereo not drawn) | -26% | 18 | 9.3µM* | -15% | -4% | ?
COc1ccc(OC)c(S(=O)(=O)N2CCc3ccccc32)c1 | 6% | 4 | -6% | 2% | -4% | ?
C/C(=N/Nc1ccnc2cc(Cl)ccc12)c1ccc(N)cc1 | -8% | -32 | 0.47µM* | ? | -5% | 0.83µM*
CC(C)(C)NC(=O)C(c1ccc(Cl)cc1)N(Cc1ccco1)C(=O)CCl (stereo not drawn) | 11µM* | 15 | -20% | 2% | -4% | ?
COc1ccc(C(=O)Nc2cccc(S(=O)(=O)NCc3ccco3)c2)cc1 | nt | -18 | nt | ? | 7% | nt
CN1CCN(C(=O)c2ccc(N3CC4ON=C(c5c(F)cccc5Cl)C4C3)cc2)CC1 (stereo not drawn) | nt | -13 | nt | nt | nt | nt
Cc1cc(N2CCCCC2)nc(NCc2ccccc2)n1 | -5% | -64* | 2.9µM* | ? | -5% | 3.3µM*
COCCN(C(=O)CSc1nnc(Nc2ccccc2F)s1)c1c(N)n(Cc2ccccc2)c(=O)[nH]c1=O | -11% | 13 | ? | -5% | -1% | nt
CC(=O)c1ccc(N(CC(=O)NC2CCCC2)C(=O)c2csnn2)cc1 | 0% | 10 | 1% | -3% | 1% | 24%
CC(C)S(=O)(=O)c1oc(-c2cccs2)nc1S(=O)(=O)c1ccc(F)cc1 | 0.89µM* | -102* | nt | nt | nt | nt
O=c1oc2ccccc2cc1-c1cn2cccnc2n1 | -16% | 75 | 8% | -9% | -12% | 212%
COCCNCc1nc2sc(C)c(-c3ccccc3)c2c(=O)[nH]1 | 1% | -101* | 2% | -23% | 1% | 4%
CC(C)c1ccc(Nc2nc(CC(=O)O)cs2)cc1 | 4% | 78 | 52% | 23% | 1% | 273%
COc1cccc(-n2c(SCC(=O)N3CCCCC3)nc3c([nH]c4ccccc43)c2=O)c1 | 3% | 17 | -1% | 4% | 0% | 10%
O=C(/C=C/c1ccco1)c1cccnc1 | 13µM* | -20 | ? | -5% | -1% | nt
CC(C)(C)OC(=O)NCc1ccc(CNC(=O)c2[nH]cnc2C(=O)Nc2ccccc2F)cc1 | nt | -32 | nt | nt | nt | nt
CCOC(=O)CSc1nc2c(sc(=S)n2-c2ccccc2OC)c(=O)n1-c1ccccc1OC | 0% | -25 | 11% | ? | 1% | 12µM*
CCOC(=O)c1sc(NC(=O)CSc2nnnn2-c2ccccc2)nc1C | -16% | ? | -22% | 21% | 3% | 4%
COc1ccc2c(c1)Cc1sc(NC(=O)c3cccc(C)c3)nc1-2 | -12% | -70* | nt | nt | nt | nt
CCCOc1ccc(C(=O)N/N=C/c2c[nH]c3ccc(Br)cc23)cc1 | 13% | -31 | ? | 13µM* | -2% | 14%
S=c1[nH]nc(CCCc2n[nH]c(=S)o2)o1 | 0% | 46 | -3% | 15% | 2% | -8%
COc1cc2[nH]c(=S)nc(NCCc3ccc(S(N)(=O)=O)cc3)c2cc1OC | 14µM* | 9 | 55% | 3% | 2% | -28%
O=C(CCS(=O)(=O)Cc1ccccc1)NCCc1ccccc1 | 0% | -9 | -14% | 25% | 2% | 9%
COc1ccccc1OCCn1c(=S)[nH]c2ccccc21 | -5% | 83 | -14% | -1% | 9% | -3%
CCCCNC(=O)C1(C)CCN1C(=O)c1cc(-c2ccccc2)cs1 (stereo not drawn) | nt | -15 | nt | nt | nt | nt
SMILES | Sm TGR block | HCMV inh | Pf growth 96h | HCV inhibitor | SARS PLP yeast | Pf growth 48h
COc1ccc(C(NCC(=O)NC(C)c2ccc(Cl)cc2)c2ccccc2)cc1 (stereo not drawn) | -8% | 15 | 50% | 11µM* | -1% | -21%
CCn1cc(CNC(=O)c2ccc(OC3CCN(Cc4ccccn4)CC3)cc2)cn1 | 2% | -71* | ? | 10µM* | 3% | 25%
FC(F)(F)c1ccc(C2[C@H]3CN(Cc4cccnc4)[C@H](c4ccccc4)C34CC2(c2cccnc2)C4)cc1 (stereo partly drawn) | -34% | 0 | 1.5µM* | ? | -15% | 1.9µM*
COc1cc(-c2nc3ccc(C)cn3c2Nc2ccc3c(c2)OCCO3)ccc1O | -22% | 50 | 13µM* | 7% | -2% | 12µM*
COc1ccc(-c2csc(Nc3cc(C)ccn3)n2)cc1OC | ? | -11 | 5% | 10µM* | -26% | 17%
N#CC(C(=O)OC1CCCCC1)c1nc2ccccc2nc1N1CCOCC1 (stereo not drawn) | -2% | -78* | 31%[5.75 µM] | 19% | -3% | 5%
Cn1nccc1C(=O)NCc1ccc2c(c1)CCN2C(=O)c1ccc(F)cc1 | 1% | -1 | nt | nt | nt | nt
CC(C)CCN1C(Nc2ccccc2)=NC[C@@H]1Cc1ccccc1 | -18% | -13 | -6% | -8% | -3% | 6%
COc1ccc(Cn2cc(CN3CC(N4CCN(C5CCN(C)CC5)CC4)CS3(=O)=O)nn2)cc1 (stereo not drawn) | nt | -29 | nt | nt | nt | nt
O=C(CSC1=Nc2ccccc2N=C(c2ccc(F)cc2)C1)NCc1ccccc1 | 1% | 20 | nt | nt | nt | nt
O=C(Nc1ccc(Cl)cc1)c1csc(C(O)c2cccc(OC(F)(F)F)c2)n1 (stereo not drawn) | nt | -36 | nt | nt | nt | nt
COc1ccccc1NC(=O)Cn1c(CN2CCCCC2)nc2ccccc2c1=O | -14% | 33 | 65% | -3% | -17% | -25%
O=C1OC(c2ccc(Cl)cc2)=N/C1=C\C=C\c1ccco1 | 28µM* | 39 | i | 16% | 0% | 12%
COc1ccc([C@H]2CC(=O)C=C(c3cccc(CO)c3)C2)cc1OC | -6% | 17 | ? | -21% | -10% | ?
CCN1C(=O)[C@H]2[C@@H](c3ccc(-c4ccc(F)cc4)c(OC)c3)N[C@@](Cc3ccccc3)(C(=O)OC)[C@H]2C1=O | nt | 25 | nt | ? | -1% | nt
O=C(O)/C=C\C(=O)Nc1ccccc1C(=O)N1CCN(c2ccc(Cl)cc2)CC1 | 50µM* | 39 | nt | 7% | -1% | -20%
CCOC(=O)CSc1c(-c2ccccc2)c2cc(Cl)ccc2[nH]c1=O | -1% | -13 | ? | -8% | 0% | -10%
Cc1ccc(N2CCN(C(=O)C3CCN(S(=O)(=O)c4ccc5c(c4)oc(=O)n5C)CC3)CC2C)cc1 (stereo not drawn) | -15% | -11 | nt | nt | nt | nt

High-throughput results deposited in PubChem BioAssay by National Center for Advancing Translational Sciences (NCATS).
